From PubChem BioAssay AID2252 (Southern Research Specialized Biocontainment Screening …, 2010)
Among all 2,300 compounds or so, about 1,500 (65%) were called active. No rule for the calls is given here. So high a share suggests a set chosen from earlier hits. These entries were drawn from the full list.

Test: PubChem AID 2252
Details: THP-1 viability, CellTiter-Glo luminescence, 72 h; min viability: minimum viability across concentrations, concentration not given here; series mostly up to 50 µM
With `CCOC(=O)c1ccc(NC(=O)c2cc3c(s2)CCC3)cc1` the outcome was “inactive”.
For `CCC1(CC)C(=O)NC(=O)NC1=Nc1cccc(OC)c1`, the outcome was “inactive”.
For `CCOc1ccc2nnnn2n1`, the outcome was “inactive”.
With `CCCCC(=O)Nc1ccc(F)c(Cl)c1` the outcome was “inactive”.
For `Clc1ccc(Cn2cc(Br)cn2)cc1Cl`, the outcome was “inactive”.
In the case of `CCOC(=O)CSc1nc(-c2ccccc2)nc2ccccc12`, the outcome is reported as “inactive”.
In the case of `COc1ccccc1NC(=O)Cn1c(=O)n(CCc2c[nH]c3ccccc23)c(=O)c2cccnc21`, the outcome is reported as “inactive”.
In the case of `c1ccc(N2CCN(c3nc4ccccc4[nH]3)CC2)nc1`, the outcome is reported as “inactive”.
With `C=CCOc1ccc(-c2n[nH]c(=S)o2)cc1` the outcome was “inactive”.
With `C=CC1=C(C(=O)O)N2C(=O)[C@@H](NC(=O)/C(=N\O)c3csc(N)n3)[C@H]2SC1` (stereo in doubt) the outcome was “inactive”.
For `COc1ccc(/C=N/NC(=O)c2cccnc2)cc1`, the outcome was “inactive”.
For `Cc1ccc2cc(-c3noc(C4CCCO4)n3)c(=O)[nH]c2c1` (stereo unspecified), the outcome was “inactive”.
For `CCOc1ccc(NC(N)=O)cc1`, the outcome was “inactive”.
In the case of `Clc1ccc(OCc2nn3c(C4CCCCC4)nnc3s2)c(Cl)c1`, the outcome is reported as “inactive”.
With `COc1ccccc1CNC(=O)COC(=O)CCC(=O)c1cccs1` the outcome was “inactive”.
With `O=c1c2ccccc2ncn1Cc1ccc(Cl)cc1` the outcome was “inactive”.
For `COc1nc(N(C#N)CC(N)=O)nc(N2CCCC2)n1`, the outcome was “inactive”.
For `Cc1ccc(-c2c(C)n([O-])c3c([n+]2=O)CCCC3)o1`, the outcome was “inactive”.
For `O=S(=O)(c1ccccc1)c1nc(-c2cccs2)oc1NCC1CCCO1` (stereo unspecified), the outcome was “inactive”.
For `C#CCOCCOCCOCCNc1nc(N2CCN(C(=O)C(Cc3cc4ccccc4[nH]3)n3cc(C(N)C(C)CC)nn3)CC2)nc(N2CCN(C(=O)C(Cc3cc4ccccc4[nH]3)n3cc(C(N)C(C)CC)nn3)CC2)n1` (stereo unspecified), the outcome was “inactive”.
In the case of `CC[C@H]1OC(=O)[C@H](C)[C@@H](O[C@H]2C[C@@](C)(OC)[C@@H](O)[C@H](C)O2)[C@H](C)[C@@H](O[C@@H]2O[C@H](C)C[C@H](N(C)C)[C@H]2O)[C@](C)(OC)C[C@@H](C)C(=O)[C@H](C)[C@@H](O)[C@]1(C)O`, the outcome is reported as “inactive”.
With `CCOC(=O)Cc1[nH]nc2c1C(c1ccoc1)C(C#N)=C(N)O2` (stereo unspecified) the outcome was “inactive”.
With `O/N=C/c1ccc(OCc2ccccc2)c(Cl)c1` the outcome was “inactive”.
In the case of `C#CCOCCOCCOCCNc1nc(N2CCN(C(=O)[C@H](Cc3ccc(O)cc3)n3cc([C@@H](N)CC(C)C)nn3)CC2)nc(N2CCN(C(=O)[C@H](Cc3cc4ccccc4[nH]3)n3cc([C@@H](N)CC(C)C)nn3)CC2)n1`, the outcome is reported as “inactive”.
For `Cc1ncc([N+](=O)[O-])n1CC(=O)NC1CCCC1`, the outcome was “inactive”.
In the case of `Cc1ccc(N(C(=O)c2sc(C)nc2C)C(C(=O)NCc2ccco2)c2ccccc2)cc1` (stereo unspecified), the outcome is reported as “inactive”.
In the case of `CCOC(=O)c1ccc(CNCc2ccc(Br)cc2)cc1`, the outcome is reported as “inactive”.
With `Cc1cc(C)cc(NC(=O)C(Sc2nnc(C)c(=O)[nH]2)c2ccccc2)c1` (stereo unspecified) the outcome was “inactive”.
For `Nc1ccc(S(=O)(=O)Nc2nccs2)cc1`, the outcome was “inactive”.
For `CC(C)c1cc(C(=O)Nc2ccc3c(c2)OCO3)no1`, the outcome was “inactive”.
For `CC1Cc2ccccc2N1C(=O)CN1C(=O)C(=O)N(Cc2ccccc2)C1=O` (stereo unspecified), the outcome was “inactive”.
